Experimental data taken from PubChem BioAssay AID1347150 (National Center for Advancing Translational Sciences (NCATS), 2019).
Results filed as inconclusive are left out. Activity calls are given as the source filed them. Calls follow the shape of the dose curve; as a rule, active = well fitted curve in the direction sought with a large enough effect; inconclusive = small, poorly fitted or top-dose-only effect, or another doubt; inactive = no such curve, though single readings can be large or run the other way.

Tested on: Zika virus NS2B-NS3 protease (linked)
Assay: Optimization screen NINDS AMC qHTS for Zika virus inhibitors: Linked NS2B-NS3 protease assay
Details: recombinant linked NS2B-NS3 protease, AMC fluorogenic substrate; series mostly up to 52.5 µM; activity change, negative = inhibition: at the top concentration
How it was run: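 Linked NS2B-NS3 construct (NS2B hydrophilic domain joined to NS3 protease by GGGGSGGGG linker), 1 nM, preincubated 15 min with compound in 10 mM Tris-HCl pH 8.0, 0.01% Tween 20. 10 microM Bz-Nle-KRR-AMC (Km 18.3 µM) added; 15-min fluorescence change fitted to 4-parameter Hill equation.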

Activity change, negative = inhibition, inactive:
O=c1cc(-c2ccccc2)oc2cc(O)c(O)c(O)c12 -18.3%
CC(C)N=c1cc2n(-c3ccc(Cl)cc3)c3ccccc3nc-2cc1Nc1ccc(Cl)cc1 -7.44%
C[C@H]1O[C@@H](O[C@H]2CC[C@@]3(C)[C@H](CC[C@@H]4[C@@H]3C[C@@H](O)[C@]3(C)[C@@H](C5=CC(=O)OC5)CC[C@]43O)C2)C[C@H](O)[C@@H]1O[C@H]1C[C@H](O)[C@H](O[C@H]2C[C@H](O)[C@H](O[C@@H]3O[C@H](CO)[C@@H](O)[C@H](O)[C@H]3O)[C@@H](C)O2)[C@@H](C)O1 -19.2%
Nc1ccn([C@@H]2O[C@H](CO)[C@@H](O)C2(F)F)c(=O)n1 7.77% [at 114 µM]
CC1OC(OC2C(O)CC(OC3C(O)CC(OC4CCC5(C)C(CCC6C5CC(O)C5(C)C(C7=CC(=O)OC7)CCC65O)C4)OC3C)OC2C)CC(O)C1O (configuration not stated) 4.68% [at 114 µM]
CC(C)C[C@@H](NC(=O)[C@H](Cc1ccccc1)NC(=O)c1cnccn1)B(O)O -1.73% [at 114 µM]

Potency, active:
CCCCC(CC)CN=C(N)NC(N)=NCCCCCCN=C(N)NC(N)=NCC(CC)CCCC (configuration not stated) 19.2 µM
